According to PubChem BioAssay (NCI):
About 83,000 compounds went through this panel and 20% of them were active in at least one assay; those are over-represented in the sample as a whole.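 Single-concentration screen, 48 h exposure, 96-well plates. Endpoint: percent growth. Below 10 = active.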 The source made the active and inactive calls.

tested on: UO-31 renal; assay: NCI-60 one-dose screen, 48 h (100 = growth as untreated, 0 = no growth, -100 = all killed); settings: 10 µM unless noted
Method: Growth inhibition of the UO-31 human tumor cell line is measured as a screen for anti-cancer activity. Cells are grown in 96 well plates and exposed to the test compound for 48 hours. Compounds are tested at a single concentration, which is 10^-5 M for most compounds. The reported endpoint is percent growth (GI% or GIPRCNT), where numbers from 0 - 100% represent growth inhibition, and numbers from -100% - 0 represent cell death. For example, a value of 40 represents 60% growth inhibition. A value of 0 means no net growth occurred over the course of the experiment. A value of -40 indicates 40% of cells at the beginning of the experiment died by the end of the experiment. A value of -100 means all cells are dead at the end of the experiment.
NCI-60 Human Tumor Cell Lines Screen was performed using the standard one-dose NCI protocol, which is described in more detail at https://dtp.cancer.gov/discovery_development/nci-60/default.htm.
Compounds with GIPRCNT values below 10 were considered active. Activity score was based on GIPRCNT using the following formula: […]
Score is 0 for GIPRCNT values of 100 or above, 50 for GIPRCNT values of 0, and 100 for GIPRCNT values of -100.

Compound	growth
CCCCN(CCCC)CCCn1c(=O)c2sc3ncccc3c2n2nnc(-c3ccccc3)c12	48.1% (inactive)
O=C(/C=C/C12c3ccccc3C(c3ccccc31)C1C(=O)N(c3ccccc3)C(=O)C12)c1ccc(Cl)cc1 (stereo not given)	-37.1% (active)
C=C1c2c(C)nn(-c3ccc(N)cc3)c2N(C)C23CC1C1(C)c4c(C)nn(-c5ccc(N)cc5)c4N(C)C(C)(CC12)C3 (stereo not given)	51% (inactive)
N#Cc1cnn2c(-c3ccc(Cl)cc3)nc(NCCc3ccccc3)nc12	72.9% (inactive)
N#Cc1c(NC(=O)c2ccc(Br)cc2)sc2c1CCCC2	63% (inactive)
Cc1nc(-c2ccccc2)cc2c(O)c(C(=O)N/N=C/c3ccc(N(C)C)cc3)[nH]c(=O)c12	84.2% (inactive)
Cc1cc(-c2noc(C(F)(F)F)n2)ccc1N1CCN(c2cc(C(=O)N(C)C)no2)CC1	62.7% (inactive)
COc1ccccc1C(=O)NC(=S)Nc1ccc(-c2nc3ccccc3[nH]2)cc1	28.5% (inactive)
CCN(CC)CC(O)CNc1c2ccc(Cl)cc2nc2ccc(OC)cc12 (stereo not given)	-19.3% (active)
CCNCCNc1cc(-c2ccc(C(F)(F)F)cc2)c(C#N)c2nc3cc(Cl)c(Cl)cc3n12	-92.5% (active)
C[N+](C)(C)CCOC(OCC[N+](C)(C)C)(c1ccccc1)c1ccccc1	89.1% (inactive)
CNC=O	89.5% (inactive)
Cn1c(NCCc2ccc(O)c(O)c2)nc2c1c(=O)n(Cc1ccc(Cl)cc1)c(=O)n2C	29.8% (inactive)
CCC(=O)OC1=C(C)SC2=NC(c3ccc(Cl)c(Cl)c3)=CC(c3cc(OC)c(OC)c(OC)c3)N21 (stereo not given)	82.1% (inactive)
COc1cc2c(cc1OC)-c1ccc3cc4c(cc3c1N(CCN1CCCC1)C2)OCO4	32.7% (inactive)
C=C1C(=O)O[C@H]2[C@H]1CC/C(COC(=O)/C=C\C(=O)NCc1ccc(Cn3c(=O)sn(CCCC)c3=O)cc1)=C\CC[C@@]1(C)O[C@@H]21	-100% (active)
CC(=O)Nc1cccc(C2=CC(c3ccc(C)cc3)n3ncnc3N2)c1 (stereo not given)	79.7% (inactive)
CCCCNC(=O)NS(=O)(=O)c1ccc(N2N=C(c3ccc(C)cc3C)CC2c2ccc(N(C)C)cc2)cc1 (stereo not given)	51.4% (inactive)
COc1cc(C2CC(=O)Nc3n[nH]c(-c4ccccc4)c32)cc(OC)c1OC (stereo not given)	87.1% (inactive)
Fc1ccc(Nc2nc3nonc3nc2Nc2ccc(F)cc2)cc1	-6.75% (active)

Compound	growth
COc1cc2ccccc2cc1C(=O)NC(=S)Nc1ccc(-c2nc3ccccc3[nH]2)cc1	89.8% (inactive)
Cn1ncc2c(Nc3ccc(Br)cc3)nc(Nc3ccc(Br)cc3)nc21	68.3% (inactive)
CCOC(=O)c1c(C)[nH]c(C(=O)CCC(=O)OC)c1C	92.7% (inactive)
COc1ccc(/C=C2\COc3ccc(O)cc3C2=O)cc1OC	66.6% (inactive)
COc1ccc(C2=NC(=O)NC2c2ccc(OC)cc2)cc1 (stereo not given)	61% (inactive)
O=C(C[C@@]1(O)C(=O)Nc2c(Cl)ccc(Cl)c21)c1ccc(C2CC2)cc1	37.9% (inactive)
O=C(CC12CC3CC(CC(C3)C1)C2)NCCOCCOCCOCCNC(=O)c1cc2c(o1)C(=O)c1ccccc1C2=O	-68.5% (active)
COc1ccc(-c2cc(-c3ccc(Nc4nc(Nc5ccccc5)nc(Nc5ccc(Cl)cc5)n4)cc3)nc(N)c2C#N)cc1	-71.5% (active)
CCOc1ccc(-c2nc3ccc(-c4nc5ccc(N6CCN(C)CC6)cc5[nH]4)cc3[nH]2)cc1OCC	98.6% (inactive)
COc1ccc(-n2nnc(C(=O)NCCc3c[nH]c4ccc(F)cc34)c2C)cc1	83.5% (inactive)
CC1(C)C(=O)/C(=C\c2cccnc2)C[C@]2(C)[C@H]3CC=C4[C@@H]5C[C@@](C)(C(=O)O)CC[C@]5(C)CC[C@@]4(C)[C@]3(C)CC[C@@H]12	84.2% (inactive)
COc1ccc(C(=O)/C=C/c2cc3c(c(OC)c2)OCC(=O)N3)cc1	62.2% (inactive)
Cn1cc(-c2ccc3ncc(-c4ccc(CC(=O)Nc5cc(C(C)(C)C)nn5C)cc4)cc3c2)cn1	7.45% [30 µM] (active)
CS(=O)(=O)c1ccc(-c2nc3cc(Cl)ccc3n2CC(=O)N/N=C/c2ccc(Cl)cc2)cc1	77.8% (inactive)
COc1ccc(/C(C)=C(\c2ccc(Cl)cc2)c2ccc(OCCCN(C)C)cc2)cc1F	54.2% (inactive)
O=C(/C=C/C12c3ccccc3C(c3ccccc31)C1C(=O)N(c3ccc(Cl)cc3)C(=O)C12)c1ccccn1 (stereo not given)	-98.5% (active)
CCCc1nc2ccccn2c1Nc1ccc(C(=O)NO)cc1	83.3% (inactive)
C=C1C(=O)O[C@H]2[C@H]1CC/C(Cn1cc(CNCCc3c[nH]c4ccc(Cl)cc34)nn1)=C\CC[C@@]1(C)O[C@@H]21	80.1% (inactive)
CC(C)OCCCNCC(=O)Nc1ccc(S(=O)(=O)c2ccc(NC(=O)CNCCCOC(C)C)cc2)cc1	90.8% (inactive)
N#Cc1c(Oc2ccc([N+](=O)[O-])cc2)nc2sc3cc(Cl)ccc3n2c1=N	72.5% (inactive)
